The results in this text go back to PubChem BioAssay (NCATS).

Inconclusive results are not listed. Where a call stands in place of a potency, no number is given. The source made the active and inactive calls. Calls follow the shape of the dose curve; as a rule, active = well fitted inhibition curve with a large enough effect; inconclusive = small, poorly fitted or top-dose-only effect; inactive = flat fitted curve, though single readings scatter.

For one test, the target named is Phospholipid hydroperoxide glutathione peroxidase GPX4 (Homo sapiens) (UniProt P36969). In words: Primary qHTS Assay for Inhibitors of Recombinant Selenoprotein Glutathione Peroxidase 4 (GPX4) (AID 1845192). Also: nearly all actives have a fitted effect of over 65% in size. As to conditions: recombinant GPX4, GR-coupled NADPH fluorescence, 15 min; series mostly up to 50 µM. An outline of the steps: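 GR-coupled readout: 100 nM GR, 1 mM GSH, 0.5 mM NADPH; NADPH fluorescence (ex 340/em 450 nm) read at t=0 and after 15 min RT. GPX4 200 nM, preincubated 30 min with compound; substrate 0.5 mM CHP.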
Sequence of Phospholipid hydroperoxide glutathione peroxidase GPX4 (Homo sapiens) (P36969 whole entry, looked up): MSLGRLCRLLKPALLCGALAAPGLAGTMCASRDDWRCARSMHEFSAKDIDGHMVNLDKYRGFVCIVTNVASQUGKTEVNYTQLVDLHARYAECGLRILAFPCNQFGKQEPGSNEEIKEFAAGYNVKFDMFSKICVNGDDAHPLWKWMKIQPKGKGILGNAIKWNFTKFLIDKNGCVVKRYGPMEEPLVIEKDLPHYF
(In general: qHTS replaces the single test concentration by a dilution series.)
Regarding `CN1CCN(c2cc(C(=O)Nc3ccc4c(c3)-c3c(c(C(N)=O)nn3-c3ccc(F)cc3)CC4)c(Cl)cn2)CC1`, the Potency entry is “inactive”. On the same count and under the same terms, the value for `COc1cc(C)c(Sc2cnc(NC(=O)c3ccc(CNC(C)C(C)C)cc3)s2)cc1C(=O)N1CCN(C(C)=O)CC1` (centres undefined) was “inactive”; that for `COc1cc(Nc2ncc(F)c(Nc3ccc4c(n3)N(COP(=O)(O)O)C(=O)C(C)(C)O4)n2)cc(OC)c1OC` was “inactive”. The same measure, in the same setting: as for `CC(=O)OCC(=O)[C@@]1(O)[C@H](C)C[C@H]2[C@@H]3C=C(C)C4=Cc5c(cnn5-c5ccccc5)C[C@]4(C)[C@@H]3[C@@H](O)C[C@@]21C`, the entry is “inactive”; as for `CC1(O)CC(c2nc(-c3ccc4ccc(-c5ccccc5)nc4c3)c3c(N)nccn23)C1` (centres undefined), “inactive”. The same measure, in the same setting: the value for `Fc1cc(-c2cccc3ncc(-c4cnn(C5CCNCC5)c4)nc23)cc(F)c1CN1CCOCC1` was “inactive”; that for `C[C@]12CC[C@H](O)CC1=CCC1C2CC[C@]2(C)C(n3cnc4ccccc43)=CCC12` (some centres undefined) was “inactive”; that for `Cc1cc(Nc2ncnc3ccc(-c4ccc(CNCCS(C)(=O)=O)o4)cc23)ccc1Oc1ccn2ncnc2c1` was “inactive”. Regarding `CCCCOc1c(C(=O)c2c(F)cc(C)cc2F)cnc2n[nH]cc12`, the Potency result was “inactive”. For `Cn1c(=O)n(-c2ccc(C(C)(C)C#N)cc2)c2c3cc(-c4cnc5ccccc5c4)ccc3ncc21`, the Potency entry was “inactive”. Same read-out and setting: the value for `Cc1cnc(-c2cnc(NCCNc3ccc(C#N)cn3)nc2-c2ccc(Cl)cc2Cl)[nH]1` was “inactive”. On the same count and under the same terms, as for `CC(C)c1nn(-c2c(Cl)cccc2Cl)c2nc(Cc3ccc(OCCO)cc3)[nH]c(=O)c12`, the entry is “inactive”; as for `CC[C@@H]1C(=O)N(C)c2cnc(Nc3ccc(C(=O)NC4CCC(N5CCN(CC6CC6)CC5)CC4)cc3OC)nc2N1C(C)C` (some centres undefined), “inactive”. On the same count and under the same terms, the value for `CC(=O)c1c(C)c2cnc(Nc3ccc(N4CCNCC4)cn3)nc2n(C2CCCC2)c1=O` was “inactive”; that for `C[C@@H]1COC(Nc2ccc3ncnc(Nc4ccc(OCc5nccs5)c(Cl)c4)c3c2)=N1` was “inactive”. With `NCC(=O)Nc1ccc(-n2nc(C(F)(F)F)cc2-c2ccc3c(ccc4ccccc43)c2)cc1`, the Potency result was “inactive”. On the same count and under the same terms, as for `CC[C@@]1(O)C(=O)OCc2c1cc1n(c2=O)Cc2cc3cc(O)ccc3nc2-1`, the entry is “inactive”. Same read-out and setting: as for `O=C(O)[C@H](Cc1c[nH]c2ccccc12)N1C(=O)c2ccccc2C1=O`, the entry is “inactive”.

Consider `C[C@@H](Oc1cc(-n2cnc3ccc(CN4CCN(C)CC4)cc32)sc1C(N)=O)c1ccccc1C(F)(F)F`, for which the Potency entry is “inactive”. The same measure, in the same setting: as for `CC(C)(C)c1cc(NC(=O)Nc2ccc(-c3cn4c(n3)sc3cc(OCCN5CCOCC5)ccc34)cc2)no1`, the entry is “inactive”; as for `O=C(Nc1cc(C(F)(F)F)cc(C(F)(F)F)c1)c1cc(Cl)ccc1O`, “inactive”; as for `c1ccc2c(CCNc3ccc(Nc4ccncc4)cc3)c[nH]c2c1`, “inactive”. The same measure, in the same setting: as for `Cc1ccc(C(=O)Nc2ccc(CN3CCN(C)CC3)c(C(F)(F)F)c2)cc1C#Cc1cnc2cccnn12`, the entry is “inactive”. In the case of `COC(=O)Nc1nc2ccc(C(=O)c3ccc(F)cc3)cc2[nH]1`, the Potency result was “inactive”. The same measure, in the same setting: as for `CC(C)c1cc(C(=O)N2Cc3ccc(CN4CCN(C)CC4)cc3C2)c(O)cc1O`, the entry is “inactive”; as for `CN1CCN(Cc2ccc(NC(=O)Nc3ccc(Oc4cc(NC(=O)C5CC5)ncn4)cc3)cc2C(F)(F)F)CC1`, “inactive”. For `Cc1cn2cc(C(=O)N(C)CCO)cc(N[C@@H]3CCOc4cccc(C)c43)c2n1`, the Potency result is “inactive”.

As to `COc1cccc(-c2ccc(NC(=O)C3=C(C(=O)O)CCC3)c(F)c2)c1`, the Potency result was “inactive”.

`CNC(=O)c1cc(Oc2ccc(NC(=O)Nc3cc(C(C)(C)C)nn3-c3ccc4ncccc4c3)c(F)c2)ccn1`: the Potency entry is “inactive”. On the same count and under the same terms, as for `Cc1c(Cn2c(C)nc3c(C(=O)O)cc(N4CCOCC4)cc32)cccc1C(F)(F)F`, the entry is “inactive”. The same measure, in the same setting: as for `CCN(CC)CCCCNc1ncc2cc(-c3cc(OC)cc(OC)c3)c(NC(=O)NC(C)(C)C)nc2n1`, the entry is “inactive”; as for `Cc1nc2cnc3ccc(C#Cc4cccnc4)cc3c2n1-c1ccc(C(C)(C)C#N)cc1`, “inactive”. On the same count and under the same terms, the value for `CCN1CCN(CC(=O)Nc2ccc(-c3cccc4c(=O)cc(N5CCOCC5)oc34)c3sc4ccccc4c23)CC1` was “inactive”; that for `c1cc(-c2cnn3cc(-c4ccc(OCCN5CCCCC5)cc4)cnc23)ccn1` was “inactive”. Consider `C=C1C(=CC=C2CCC[C@]3(C)[C@@H]([C@H](C)C=C[C@H](C)C(C)C)CC[C@@H]23)C[C@@H](O)C[C@@H]1O`, for which the Potency result is “inactive”. For the compound `CC(C)c1cnn2c(NCc3ccccc3)cc(N[C@@H](CO)[C@H](O)CO)nc12`, the Potency entry was “inactive”.

Regarding `CN(c1ncccc1CNc1nc(Nc2ccc3c(c2)CC(=O)N3)ncc1C(F)(F)F)S(C)(=O)=O`, the Potency result is “inactive”. Same read-out and setting: the value for `Nc1nc(Nc2ccc(S(N)(=O)=O)cc2)nn1C(=O)c1c(F)cccc1F` was “inactive”; that for `CN(C)CC(C)(C)CNc1nn2c(-c3ccccc3)nnc2cc1C1CCC1` was “inactive”.

The next test concerns the target Luciferin 4-monooxygenase (Photinus pyralis) (UniProt P08659). In words: Primary firefly luciferase (FLuc) qHTS assay for identification of artifact compounds. (AID 1845220). Also: nearly all actives have a fitted effect of over 60% in size. As to conditions: purified firefly luciferase, luminescence, 5 min; series mostly up to 54.1 µM. An outline of the steps: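 In this counter-screen for luciferase artifacts, test compounds met substrate (10 uM each luciferin and ATP) before 10 nM enzyme started the reaction. Light output was measured 5 min later.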
For the compound `COc1cc(Nc2ncc(F)c(Nc3ccc4c(n3)N(COP(=O)(O)O)C(=O)C(C)(C)O4)n2)cc(OC)c1OC`, the Potency result was “inactive”. On the same count and under the same terms, the value for `CC1(O)CC(c2nc(-c3ccc4ccc(-c5ccccc5)nc4c3)c3c(N)nccn23)C1` (centres undefined) was “inactive”. The same measure, in the same setting: as for `CC[C@@]1(O)C(=O)OCc2c1cc1n(c2=O)Cc2cc3cc(O)ccc3nc2-1`, the entry is “inactive”. The same measure, in the same setting: as for `Cc1c(Cn2c(C)nc3c(C(=O)O)cc(N4CCOCC4)cc32)cccc1C(F)(F)F`, the entry is “inactive”; as for `CC(C)c1cnn2c(NCc3ccccc3)cc(N[C@@H](CO)[C@H](O)CO)nc12`, “inactive”.
